Mtb FBA inh: Mtb FBA enzyme inhibitors, primary screen, biochemical, fluorescence, strain H37Rv; Fructose-bisphosphate aldolase (Mycobacterium tuberculosis (strain ATCC 25618 / H37Rv)), …; purified M. tuberculosis FBA, fluorescence read-out; inhibition, % at 1 µM; hit rate 2.3% among 360,000; AID 588726, 2011; in the data active means inhibition above about 27%;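 further: 0% = vehicle and 100% = reference inhibitor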
GDH-TPI inh: GDH-TPI coupling enzyme inhibitors, primary screen, artefact control for M. tuberculosis FBA inhibitor project, biochemical, absorbance, full deck; AID 588335, 2011; inhibition, % at 4.8 µM; GDH-TPI coupled enzyme counterscreen, NADH absorbance; hit rate 1.2% among 360,000; in the data active means inhibition above about 30%;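 further: 0% = DMSO wells and 100% = wells lacking the enzyme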
Mtb UGM inh: M. tuberculosis UGM enzyme inhibitors, primary screen, biochemical, fluorescence polarization, single point. UDP-galactopyranose mutase (Mycobacterium tuberculosis (strain ATCC 25618 / H37Rv)), …. purified UGM, fluorescence polarization probe displacement. inhibition, % at 10 µM. hit rate 0.06% among 320,000. AID 504406, 2011; in the data active means inhibition above about 10%, passing the limit was not always enough
Target sequence (P9WIQ1 whole entry, looked up): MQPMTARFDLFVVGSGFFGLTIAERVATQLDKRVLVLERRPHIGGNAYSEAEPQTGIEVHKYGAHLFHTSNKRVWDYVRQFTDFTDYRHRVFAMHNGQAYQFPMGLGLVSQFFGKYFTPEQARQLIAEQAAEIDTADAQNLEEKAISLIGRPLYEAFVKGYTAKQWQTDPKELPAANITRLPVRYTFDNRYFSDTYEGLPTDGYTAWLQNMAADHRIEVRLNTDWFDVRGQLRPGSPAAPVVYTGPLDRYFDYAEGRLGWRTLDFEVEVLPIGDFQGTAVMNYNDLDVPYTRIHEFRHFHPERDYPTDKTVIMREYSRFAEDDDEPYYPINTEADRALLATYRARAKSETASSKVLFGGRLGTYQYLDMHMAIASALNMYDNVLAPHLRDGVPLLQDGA
Rv3671c inh: Rv3671c serine protease inhibitors, primary screen, biochemical, fluorescence polarization, M. tuberculosis H37Rv | hit rate 0.048% among 320,000 | P9WHR9 | inhibition, % at 5.96 µM | AID 2606, 2010; in the data active means inhibition above about 38%;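 further: extracellular domain of Rv3671c used as enzyme; 0% = enzyme with DMSO and 100% = no enzyme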
Starred values were filed as active, the others as inactive; · = no result shown; + = active, no number. Only some compounds are listed: those with a hit (about 3.5% of all), similar ones and a draw of the others.

SMILES	Mtb FBA inh	GDH-TPI inh	Mtb UGM inh	Rv3671c inh
CSCC[C@H](NC(=O)OC(C)(C)C)C(=O)N1CCC(C(=O)N[C@@H](C)C(=O)NC(C)c2ccccc2)CC1 (some centres undefined)	2	-4	0	1
Oc1ccccc1C1=Nc2ncnn2C(c2ccccc2)C1 (centres undefined)	3	35*	1	8
CCC(C)C(NC(=O)C1CCC(C)CC1)C(=O)NCc1ccccn1 (centres undefined)	0	15	2	-9
CN(CC(=O)Nc1ccc(Br)cc1)Cc1ccccc1	1	2	-4	-7
COc1ccc(/C=N/NC(N)=S)cc1OC(=O)c1cccc2ccccc12	1	34*	0	-64
Cc1cc(C)cc(N2C(=O)CCN(Cc3ccccc3)C2=O)c1	0	2	-1	-2
COc1ccc2cc3c(N)nn(C(=O)c4ccc(F)cc4)c3nc2c1	1	41*	0	-21
COc1cc(OC)cc(-c2c(C#Cc3ccsc3)c3cc(-c4ccc5[nH]ccc5c4)ccc3n2C)c1	12	44*	2	-3
Cc1cc(C)n(-c2nncn2/N=C/c2ccccc2F)n1	0	0	2	-3
COc1cc(/C=C2/CC/C(=C/c3ccc(O)c(OC)c3)C2=O)ccc1O	-9	39*	-1	-31
Cc1ccc(NC(=O)C2CCCN(S(=O)(=O)c3c(C)noc3C)C2)c(Br)c1 (centres undefined)	3	8	3	5
COCCn1c(-c2ccccc2)nc(=S)c2c1CC(C)(C)OC2	-3	37*	0	-6
COCCn1ccc2c(OCC(=O)NCc3ccc(C)cc3)cccc2c1=O	1	4	-1	-6
O=c1cc(C(F)(F)F)[nH]c2c(C(F)(F)F)cccc12	+	24	3	4
CSc1ccc(/C=N/Nc2nc(C)cc(C)n2)cc1	-6	33*	1	8
Cc1cccc(C(=O)N=c2c(C#N)cc3c(=O)n4cccc(C)c4nc3n2Cc2ccco2)c1	168*	8	2	-11
Cc1c(CCC(=O)N2C[C@H]3C[C@@H](C2)c2cccc(=O)n2C3)c(=O)oc2c(C)c(O)ccc12	191*	8	·	·
CCc1cc(=O)oc2c3c(cc(OCC(=O)NCCN4CCOCC4)c12)OC(C)(C)CC3	176*	15	2	-9
Cc1cc(C)n(C(=O)c2cc3sccc3[nH]2)n1	0	33*	-1	-5
O=C(Oc1cncc(Cl)c1)c1sccc1Cl	-3	9	3	1
COC(=O)C1=CN(Cc2ccc(F)cc2)C=C(C(=O)OC)C1c1ccc(O)c(OC)c1	6	14	0	·
CCN(CC)CCOC(=O)/C=C/c1ccccc1	0	3	1	4
CCCCn1c(N)c(S(=O)(=O)c2ccc(C)cc2)c2nc3ccccc3nc21	116*	18	0	-19
COCc1cc(=O)n2[nH]c(-c3cccc(Br)c3)cc2n1	9	-5	1	4
COc1ccc([C@H]2N[C@]3(CCCN(Cc4ccco4)C3=O)[C@H]3C(=O)N(Cc4ccccc4)C(=O)[C@@H]23)cc1	1	6	·	·
SMILES	Mtb FBA inh	GDH-TPI inh	Mtb UGM inh	Rv3671c inh
CCCS(=O)(=O)Nc1c(C(=O)O)[nH]c2ccc(OC)cc12	129*	1	1	-7
CCCCC1(C)OC(=O)C(=Cc2ccc(N(C)C)cc2)C(=O)O1 (centres undefined)	-3	40*	3	-17
CCOC(=O)C1CCCN(C(=O)c2cn(CC)c3ccc(S(=O)(=O)N4CCCC4)cc3c2=O)C1 (centres undefined)	-2	38*	1	0
Cc1cc(-c2csc3nc[nH]c(=S)c23)cc(C)c1C	3	40*	0	5
Cc1cc(-c2onc3ccc(Cl)cc23)ccc1O	0	4	4	11
CCN(Cc1ccccc1)N=Nc1ccccc1	-2	11	·	·
Cc1ccc2nc(-c3ccc(Br)cc3)cc(C(=O)NCC3CCCO3)c2c1 (centres undefined)	2	19	·	·
CNC(=O)/C(C#N)=C/c1c(N2CCN(c3cccc(Cl)c3)CC2)nc2c(C)cccn2c1=O	25	11	1	1
CS(=O)(=O)N(CC(=O)N1CCOCC1)c1ccccc1Br	-1	-1	1	·
COc1ccc(C(=O)OCc2c(-c3ccccc3)ncc3ccccc23)cc1	5	18	0	-13
Cc1cc(=O)oc2c3c(cc(OCC(=O)N[C@@H](C)C(=O)O)c12)OC(C)(C)CC3	+	21	3	·
CC(=O)c1ccc(N2CCN(c3ccc(S(=O)(=O)NCCCN(C)C)cc3[N+](=O)[O-])CC2)cc1	-4	57*	3	10
O=C(O)c1cccc2c1C(=O)c1ccc(N3CCN(Cc4ccc5c(c4)OCO5)CC3)cc1S2(=O)=O	-5	18	·	·
N=c1c(S(=O)(=O)c2ccc(Br)cc2)cc2c(=O)n3ccccc3nc2n1Cc1ccccc1	1	6	2	-3
NS(=O)(=O)c1ccc(N2CCOCC2)c(C(=O)NCCCSc2ccccc2)c1	-2	-6	-1	2
Cc1cc(C)n2nc3nc4c(cc3c2n1)CCCC4	+	27	2	9
CCOC(=O)N1CCN(c2c(N3CCN(c4ccccn4)CC3)c(=O)c2=O)CC1	4	7	-1	0
COC(=O)c1cccc(NS(=O)(=O)c2ccc(NC(C)=O)cc2)c1C	1	-8	3	-6
COc1ccc(C(C)(NC(C)=O)c2nc(-c3cccc4cccnc34)cs2)cc1 (centres undefined)	7	17	·	·
COc1ccc2nc(N3C(=O)CNC3=S)sc2c1	1	64*	1	9
N=C1C(c2nc3ccccc3s2)=C(O)CN1NC(=O)c1ccco1	8	47*	2	5
CCCC(=O)Nc1ccc2oc(-c3ccc(OC)c(Br)c3)nc2c1	125*	16	-3	-10
COc1ccc(CCNC(=O)C2(C)CCC(=O)N2Cc2ccc(C)cc2)cc1OC (centres undefined)	6	9	0	2
COc1ccc(S(=O)(=O)N2CCOCC2)cc1NC(=O)CCOc1ccc(C(C)(C)C)cc1	-1	8	·	·
CN(C)S(=O)(=O)c1cccc(NC(=O)COC(=O)c2cc(-c3cccc(Br)c3)nc3ccccc23)c1	-3	32*	-2	-85
O=C(CN1CCOCC1)NNc1c2ccccc2nc2ccccc12	4	-1	2	-4
COc1ccc(/C=N/NC(=O)c2[nH]c3ccc(Cl)cc3c2-c2ccccc2)c(C(=O)O)c1OC	5	31*	0	-29
O=C(N/N=C/C=C/c1cccc([N+](=O)[O-])c1)c1ccncc1	-1	-14	1	12

Bioassay records: PubChem, several laboratories
